Where “and” joins values, the source holds several entries; their conditions need not be identical. Equal values may be shown once.
tested on: Parabacteroides distasonis; assay: growth AUC relative to DMSO control (median of replicates) (fraction); higher = more growth (less inhibition), active = hit call of the paper; conditions: 20 µM; 24 h;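 active = AUC reduced over 20% with Padj below 0.05 in at least 2 of 3 replicates; inactive = otherwise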
Procedure, shortened: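 Gut bacterial monocultures in mGAM were treated with 20 µM compound (1% DMSO) and grown anaerobically at 37 °C in round-bottom 96-well plates from OD600 0.05. OD600 was read hourly for 24 h, with the minimum OD set to 0. Area under the growth curve was normalised to the plate median of solvent-only wells, or to row and column medians on the industrial chemical plate. Each value is the median of three biological replicates, each grown on a separate day.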

| Structure (SMILES) | growth AUC |
| --- | --- |
| COP(N)(=O)SC (centres undefined) | 1.01 (inactive) |
| COc1cc(OC)n2nc(S(=O)(=O)Nc3c(Cl)ccc(C)c3Cl)nc2n1 | 1.06 (inactive) |
| CC(C)N(C(=O)SCC(Cl)=C(Cl)Cl)C(C)C | 0.872 (inactive) |
| O=S(=O)(c1ccc(O)cc1)c1ccc(O)cc1 | 0.878 (inactive) |
| CN(C)NC(=O)CCC(=O)O | 1.03 (inactive) |
| CCN(CC)c1nc(C)cc(OP(=S)(OC)OC)n1 | 0.813 (inactive) |
| Clc1cccc(Cl)c1Cl | 1 (inactive) |
| CCN(CC)C(=S)[S-].O.O.O.[Na+] | 0.982 (inactive) |
| C#CCC1=C(C)C(OC(=O)C2C(C=C(C)C)C2(C)C)CC1=O (centres undefined) | 0.952 (inactive) |
| CCOc1ccccc1OS(=O)(=O)NC(=O)Nc1nc(OC)cc(OC)n1 | 1.02 (inactive) |
| CNC(=O)Oc1cc(C)cc(C(C)C)c1 | 0.979 (inactive) |
| CCCCN(CC)c1c([N+](=O)[O-])cc(C(F)(F)F)cc1[N+](=O)[O-] | 1.06 (inactive) |
| O=C(O)CCl | 0.949 (inactive) |
| CC[C@H](C)[C@H]1O[C@]2(C=C[C@@H]1C)C[C@@H]1C[C@@H](C/C=C(\C)[C@@H](O[C@H]3C[C@H](OC)[C@@H](O[C@H]4C[C@H](OC)[C@@H](NC)[C@H](C)O4)[C@H](C)O3)[C@@H](C)/C=C/C=C3\CO[C@@H]4[C@H](O)C(C)=C[C@@H](C(=O)O1)[C@]34O)O2.O=C(O)c1ccccc1 | 0.0402 (active) |
| CON(C)C(=O)Nc1ccc(Cl)c(Cl)c1 | 1.01 (inactive) |
| CCCCOC(=O)[C@@H](C)Oc1ccc(Oc2ccc(C#N)cc2F)cc1 | 0.704 (active) |
| Clc1cc(Cl)c(Cl)c(Cl)c1 | 0.953 (inactive) |
| CN(C)C(=O)Nc1cccc(C(F)(F)F)c1 | 0.961 (inactive) |
| CN(C)C(=O)Nc1cccc(OC(=O)NC(C)(C)C)c1 | 1.01 (inactive) |
| CCOP(=O)(NC(C)C)Oc1ccc(SC)c(C)c1 (centres undefined) | 0.77 (inactive) |

| Structure (SMILES) | growth AUC |
| --- | --- |
| ClCC(Br)CBr (centres undefined) | 1 (inactive) |
| O=[N+]([O-])c1c(Cl)c(Cl)cc(Cl)c1Cl | 0.986 (inactive) |
| CCS(=O)c1c(C#N)nn(-c2c(Cl)cc(C(F)(F)F)cc2Cl)c1N (centres undefined) | 0.949 (inactive) |
| CNC(=O)Oc1cccc2c1OC(C)(C)C2O (centres undefined) | 0.88 (inactive) |
| CCOP(=O)(SC(C)CC)N1CCSC1=O (centres undefined) | 1.05 (inactive) |
| CCOP(=O)(OCC)ON1C(=O)c2cccc3cccc(c23)C1=O | 0.619 (active) |
| O=C(O)C(F)(F)C(F)(F)C(F)(F)C(F)(F)C(F)(F)C(F)(F)F | 1.08 (inactive) |
| O=S1OC[C@@H]2[C@H](CO1)[C@]1(Cl)C(Cl)=C(Cl)[C@@]2(Cl)C1(Cl)Cl (some centres undefined) | 0.98 (inactive) and 0.937 (inactive) |
| O=C(O)c1ccccc1C(=O)Nc1cccc2ccccc12 | 0.979 (inactive) |
| CCCCN(CCCC)SN(C)C(=O)Oc1cccc2c1OC(C)(C)C2 | 0.895 (inactive) |
| C[n+]1ccc(-c2cc[n+](C)cc2)cc1.O.[Cl-].[Cl-] | 0.997 (inactive) |
| CCC(C)(CC)c1cc(NC(=O)c2c(OC)cccc2OC)on1 | 1 (inactive) |
| CNC(=O)Oc1cc(C)c(SC)c(C)c1 | 1.02 (inactive) |
| COC(=O)C(C)(Cl)Cl | 1.05 (inactive) |
| Cc1cc(Cl)ccc1N=CN(C)C | 1.03 (inactive) |
| Nc1cc(Cl)cc(Cl)c1 | 1 (inactive) |
| CCCCCCCCCc1ccc(O)cc1 | 0.885 (inactive) |
| COc1c(Cl)ccc(Cl)c1Cl | 0.985 (inactive) |
| CC(C)(C)c1cc([N+](=O)[O-])cc([N+](=O)[O-])c1O | 0.83 (inactive) |
